# Assay outcomes deposited in PubChem by University of Kansas High Throughput Screening Laboratory.
# Only some compounds are listed: those with a hit (about 3.5% of all), similar ones and a draw of the others.
# mHTT-CaM PPI inh – mutant huntingtin-calmodulin interaction inhibitors – biochemical, AlphaScreen, primary screen. P42858. AlphaScreen His-mHTT/GST-CaM binding, luminescence. inhibition, % at 15 µM. 190,000 compounds, 3.6% hits. AID 1671202, 2021;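 also: 0% = both proteins with DMSO and 100% = one protein alone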
# Target sequence (P42858 whole entry, looked up, stated change not applied): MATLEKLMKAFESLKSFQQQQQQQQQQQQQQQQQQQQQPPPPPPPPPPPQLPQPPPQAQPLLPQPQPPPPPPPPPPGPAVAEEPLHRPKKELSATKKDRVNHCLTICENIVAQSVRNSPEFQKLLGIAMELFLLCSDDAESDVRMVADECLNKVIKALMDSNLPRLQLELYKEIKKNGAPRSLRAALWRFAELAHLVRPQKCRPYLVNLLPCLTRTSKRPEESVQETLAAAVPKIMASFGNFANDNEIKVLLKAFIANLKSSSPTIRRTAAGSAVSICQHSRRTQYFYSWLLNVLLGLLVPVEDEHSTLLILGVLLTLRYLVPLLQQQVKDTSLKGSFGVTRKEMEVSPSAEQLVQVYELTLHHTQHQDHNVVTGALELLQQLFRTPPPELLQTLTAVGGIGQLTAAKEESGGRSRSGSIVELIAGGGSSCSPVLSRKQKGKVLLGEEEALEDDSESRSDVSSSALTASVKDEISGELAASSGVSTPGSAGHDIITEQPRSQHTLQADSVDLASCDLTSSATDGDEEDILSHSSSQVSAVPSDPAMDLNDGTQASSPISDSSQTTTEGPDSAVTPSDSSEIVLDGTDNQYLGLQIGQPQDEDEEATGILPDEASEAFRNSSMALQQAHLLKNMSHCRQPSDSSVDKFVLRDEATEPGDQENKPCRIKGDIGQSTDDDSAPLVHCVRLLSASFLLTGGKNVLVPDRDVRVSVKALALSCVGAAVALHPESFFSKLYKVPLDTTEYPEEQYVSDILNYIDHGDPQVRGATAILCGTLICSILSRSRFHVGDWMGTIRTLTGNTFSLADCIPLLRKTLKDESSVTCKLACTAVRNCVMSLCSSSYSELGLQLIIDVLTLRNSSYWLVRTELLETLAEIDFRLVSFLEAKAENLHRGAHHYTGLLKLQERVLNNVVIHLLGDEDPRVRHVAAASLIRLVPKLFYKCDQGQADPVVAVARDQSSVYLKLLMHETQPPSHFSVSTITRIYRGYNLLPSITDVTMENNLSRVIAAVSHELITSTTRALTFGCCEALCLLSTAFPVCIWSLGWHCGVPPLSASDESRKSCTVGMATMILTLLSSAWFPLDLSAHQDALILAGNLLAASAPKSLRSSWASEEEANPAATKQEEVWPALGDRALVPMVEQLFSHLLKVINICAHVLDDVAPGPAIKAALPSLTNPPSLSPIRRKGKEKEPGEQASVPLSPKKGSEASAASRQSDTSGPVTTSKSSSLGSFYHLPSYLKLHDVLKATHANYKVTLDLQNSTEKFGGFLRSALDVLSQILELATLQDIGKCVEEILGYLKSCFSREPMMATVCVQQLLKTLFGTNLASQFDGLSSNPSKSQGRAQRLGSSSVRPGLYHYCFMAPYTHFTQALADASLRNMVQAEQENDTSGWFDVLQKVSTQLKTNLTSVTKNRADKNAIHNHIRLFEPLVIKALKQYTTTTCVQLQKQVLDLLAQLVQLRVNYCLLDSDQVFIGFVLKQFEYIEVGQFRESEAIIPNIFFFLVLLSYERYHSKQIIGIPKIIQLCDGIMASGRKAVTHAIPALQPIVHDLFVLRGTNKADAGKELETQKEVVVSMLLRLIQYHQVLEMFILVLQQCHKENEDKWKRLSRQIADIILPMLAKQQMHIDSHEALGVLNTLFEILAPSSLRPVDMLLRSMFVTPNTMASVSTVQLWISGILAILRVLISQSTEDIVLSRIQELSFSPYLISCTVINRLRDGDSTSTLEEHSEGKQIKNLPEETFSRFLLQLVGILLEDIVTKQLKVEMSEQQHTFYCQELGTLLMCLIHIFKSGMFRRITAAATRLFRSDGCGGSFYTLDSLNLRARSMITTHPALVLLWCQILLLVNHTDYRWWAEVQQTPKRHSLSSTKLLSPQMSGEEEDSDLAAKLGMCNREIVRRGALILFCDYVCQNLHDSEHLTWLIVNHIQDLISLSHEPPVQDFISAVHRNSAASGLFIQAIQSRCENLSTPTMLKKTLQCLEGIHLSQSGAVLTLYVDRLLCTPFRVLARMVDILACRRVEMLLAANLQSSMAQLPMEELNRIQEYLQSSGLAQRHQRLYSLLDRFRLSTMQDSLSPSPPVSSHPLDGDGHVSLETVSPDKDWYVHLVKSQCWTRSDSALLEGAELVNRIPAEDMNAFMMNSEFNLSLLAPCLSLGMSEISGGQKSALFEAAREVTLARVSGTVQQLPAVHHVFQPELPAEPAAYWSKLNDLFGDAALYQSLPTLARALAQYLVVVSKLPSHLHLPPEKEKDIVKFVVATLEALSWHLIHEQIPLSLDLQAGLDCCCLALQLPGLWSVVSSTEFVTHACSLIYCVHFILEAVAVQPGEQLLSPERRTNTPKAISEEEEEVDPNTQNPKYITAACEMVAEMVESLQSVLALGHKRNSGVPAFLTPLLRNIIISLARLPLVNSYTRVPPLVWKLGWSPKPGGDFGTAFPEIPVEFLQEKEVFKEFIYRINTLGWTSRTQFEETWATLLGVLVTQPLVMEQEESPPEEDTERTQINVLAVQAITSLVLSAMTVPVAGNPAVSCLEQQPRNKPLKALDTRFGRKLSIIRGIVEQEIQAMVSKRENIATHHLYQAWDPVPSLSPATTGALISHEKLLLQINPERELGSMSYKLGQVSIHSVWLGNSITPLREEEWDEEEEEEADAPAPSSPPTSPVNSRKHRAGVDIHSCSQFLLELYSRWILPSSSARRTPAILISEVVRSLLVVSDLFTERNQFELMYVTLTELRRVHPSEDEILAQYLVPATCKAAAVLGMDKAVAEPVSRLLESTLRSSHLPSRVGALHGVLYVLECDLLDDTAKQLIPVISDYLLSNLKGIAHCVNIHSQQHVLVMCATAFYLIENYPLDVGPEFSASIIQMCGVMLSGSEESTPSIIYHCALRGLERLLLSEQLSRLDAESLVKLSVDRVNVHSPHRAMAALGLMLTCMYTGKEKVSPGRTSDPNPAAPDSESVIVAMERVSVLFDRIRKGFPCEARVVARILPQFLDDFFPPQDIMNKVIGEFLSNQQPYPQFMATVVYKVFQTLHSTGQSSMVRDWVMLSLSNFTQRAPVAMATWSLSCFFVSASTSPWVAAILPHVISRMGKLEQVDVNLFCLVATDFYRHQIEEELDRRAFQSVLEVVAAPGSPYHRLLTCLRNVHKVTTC
# Pf apPOL inh – Pf-apPOL inhibitors, biochemical, fluorescence. 210,000 compounds, 0.25% hits. Plasmodium falciparum apicoplast DNA polymerase (apPOL). Recombinant Pf-apPOL, molecular beacon fluorescence, 1.5 h. inhibition, % at 10 µM
# Starred values were filed as active, the others as inactive; . = no result given; ! = a repeat was not active. Rule as the data show it: active = inhibition above about 50%; inactive = the rest.
SMILES,mHTT-CaM PPI inh,Pf apPOL inh
Cn1nc(C(=O)NCc2ccccc2)c2c1CCN(C(=O)c1ccccc1Cl)C2,34.2,-9.8
CC(C)(C)C(=O)N1CCN(Cc2ccc3c(c2)OCO3)CC1,.,-9.5
COc1ccc(CCNS(=O)(=O)c2ccc(C)cc2)cc1OC,-6.1,-5.1
Cc1cc(C)c(S(=O)(=O)Nc2ccc(Cl)cc2)c(C)c1,-10.5,-7.4
COc1cccc(C2C3=C(CCCC3=O)Nc3ncnn32)c1OC (stereo not drawn),-2.0,-16.3
Cc1cc(N2CCN(C)CC2)nc2ccc(NC(=O)/C=C/c3ccccc3Cl)cc12,93.0*,3.6
COc1ccccc1-c1nc2cc(N=Cc3cc([N+](=O)[O-])ccc3O)ccc2o1,-2.0,4.8
O=C(CN1CCN(c2ccc(F)cc2)CC1)Nc1cccnc1Cl,0.0,0.2
COc1ccc(NC(=O)CN(c2cc(Cl)ccc2OC)S(C)(=O)=O)cc1OC,5.6,-5.2
Cc1ccc2nc(NC(=O)CSc3ccc4nnc(-c5ccccn5)n4n3)sc2c1,79.5*,4.7
Cc1cc(O)cc2c1C(=O)C(=Cc1cccc(Cl)c1)O2,4.2,-5.9
CCCCC(=O)NC1CC(O)C(CO)C1 (stereo not drawn),-4.0,-10.8
O=C(Cn1ccc2ccccc21)N1CCN(c2ccc(-c3ccccn3)nn2)CC1,44.6,0.5
CCc1ccc(OCCNc2cc(N3CC(C)NC(C)C3)ccc2[N+](=O)[O-])cc1 (stereo not drawn),100.0*,-0.7
Cc1ccc(C2CC(c3ccccc3F)n3nnnc3N2)cc1C (stereo not drawn),-2.4,3.6
O=S(=O)(c1ccccc1)N1CCN(S(=O)(=O)c2ccccc2)C1,-7.0,8.4
Cn1cc(CC(=O)NCc2ccccn2)c2ccccc21,-5.0,1.2
CCN(CC)c1cc2c(c3c1ccn3C)C1CCC2C1 (stereo not drawn),41.0,-1.4
COc1ncc(C(=O)N2CCN(c3cccc(C)c3C)CC2)cn1,-1.1,-2.0
COc1ccccc1-c1c(Cc2ccccc2)[nH]n2c(=O)cc(-c3ccccc3)nc12,67.3*,1.8
CC1=NN(c2nc(-c3ccc(C#N)cc3)cs2)C(=O)C1,16.4,-5.5
Cc1cc2[nH]c(C(=O)Nc3ccccc3F)c(CN(C)C)c2s1,-10.4,1.0
O=C(/C=C1\Sc2ccccc2NC1=O)NCCCN1CCN(c2ccc(F)cc2)CC1,74.0*,-16.6
Cc1ccc(C(=O)N2CCc3c(c(-c4nc(-c5ccc(F)cc5)no4)nn3C)C2)cc1C,12.2,1.8
CC(Nc1c2ccccc2nc2ccccc12)C(=O)NC(CC(N)=O)C(=O)O (stereo not drawn),1.0,1.6
SMILES,mHTT-CaM PPI inh,Pf apPOL inh
O=C(N1CCOCC1)C1(c2cc(-c3ccco3)on2)CC1,1.0,-2.3
COc1ccc(S(=O)(=O)NC(C)C)cc1N(C)S(=O)(=O)c1ccc(Cl)cc1,-8.4,-6.2
Cc1nc2ccc3nc(NC(=O)c4ccccc4Cl)sc3c2s1,72.0*!,-7.4
O=C1NC(=Nc2ccccc2)S/C1=C/c1cc(Br)ccc1O,55.0*,-41.3
CCCc1nn2c(N)c(C=C3C=CC(=O)C(OCC)=C3)c(=O)nc2s1,12.0,-17.2
CC1(O)CCN(Cc2ccc(F)cc2)CC1N1CCCC1 (stereo not drawn),-6.1,-6.3
CCC(=O)NCc1nc2c(n1CC)CN(S(=O)(=O)c1ccc(C)c(C)c1)CC2,7.9,-5.1
CSc1nc2ccc(NC(=O)CSc3nc4ccc(N)cc4s3)cc2s1,23.0,-0.2
CC(C)CN1CCn2cc(C(=O)N3CCN(c4ccc(F)cc4)CC3)nc2C1,91.4*,-5.4
CCOc1ccccc1Nc1cc(C)nc2c(C)cccc12,-8.5,-2.0
Cc1ccc(-n2c3c(cc(C(=O)NCCc4c[nH]c5ccccc45)c2=O)C(=O)CC(C)(C)C3)cc1,10.5,-2.2
O=C(Cc1ccc([N+](=O)[O-])cc1)NCc1ccc2[nH]c3c(c2c1)CCCC3,30.7,27.8
CCN(CC)c1ccc2cc(C(N)=O)c(=Nc3ccccc3C)oc2c1,54.0*,2.1
COc1ccc(OC)c(S(=O)(=O)n2nnc3ccccc32)c1,100.0*,-4.4
CCOC(=O)C1CCN(c2nc(-c3cccc(C)c3)nnc2C)CC1,57.9*,-1.0
CCCCOc1ccc(CNc2ccc3c(c2)OCO3)cc1,91.5*,0.0
COc1ccccc1C1CC(c2ccc(Br)cc2)=NN1C(=O)CCC(=O)O (stereo not drawn),10.0,-0.9
COc1ccccc1Nc1nc(-c2ccccn2)cs1,97.0*,-7.3
CCCN1CCC(N2CCN(c3ccc(C(C)=O)cc3)CC2)CC1,9.6,46.5
CC(C)(C)c1cc(S)cc(C(C)(C)C)c1O,12.8,.
CC(=O)N(Cc1cc(N)ccc1N(C)C)C1CC1,13.4,4.0
Cc1ccc(N=Cc2cc(C)c(C)cc2O)c(O)c1,53.0*,8.1
Cc1onc(-c2c(Cl)cccc2Cl)c1C(=O)Nc1ccc(F)c([N+](=O)[O-])c1,63.0*,42.3
CC1(C)CC(=O)C2=C(C1)OC(N)=C(C#N)C2c1cn(-c2ccccc2)nc1-c1ccccc1 (stereo not drawn),76.5*,1.0
CC(NC(=O)c1ccco1)C(=O)O (stereo not drawn),-0.2,1.0
SMILES,mHTT-CaM PPI inh,Pf apPOL inh
CCn1c(C2CCN(C(=O)c3ccc(C(F)(F)F)cc3)C2)nc2cccnc21 (stereo not drawn),-0.4,-2.5
CCN(CC)c1ccc(C(Nc2ccccn2)c2ccc3cccnc3c2O)cc1 (stereo not drawn),100.0*,-1.0
Cc1ccc(F)cc1S(=O)(=O)N1CCCC(C)(C(=O)NCc2ccc(F)cc2)C1 (stereo not drawn),7.9,-6.2
O=C(NCCCc1ccccc1)C1(n2cccc2)CCCCC1,50.5*,-6.1
COc1ccccc1NC(=O)c1ccc(F)cc1,-6.2,-1.7
O=C1C(c2ccncc2)N(CCCc2ccccc2)C(=O)CN1c1ccccc1 (stereo not drawn),-1.9,-6.8
Cc1ccc(N2CC(NC(=O)NCCCn3ccnc3)CC2=O)cc1 (stereo not drawn),97.7*,-3.0
Cc1ccc(/C=C2\Sc3ccccc3C2=O)cc1[N+](=O)[O-],14.0,1.7
O=C(NC1CC1)c1nc(-c2ccc(N3CCCCC3)cc2)no1,-11.6,-0.7
O=C(Nc1nnc2ccccn12)c1ccc(F)cc1,24.2,-7.7
O=S(=O)(c1c(F)cccc1F)N1CCC(COCc2ccccc2)CC1,-58.7,-3.0
COc1ccc(CCNC(=O)CCC(=O)N2CC3CCCN3c3ccccc32)cc1OC (stereo not drawn),26.3,-4.9
COc1ccccc1C1CC(c2ccc(I)cc2)Nc2ncnn21 (stereo not drawn),41.0,-7.7
Cc1cc(C)n(-c2nn3c(=O)c4ccccc4nc3c3ccccc23)n1,-9.0,11.9
Cc1c(C)n(CC(O)CNCCCO)c2ccccc12 (stereo not drawn),15.0,2.8
Cc1ccc(C(=O)N2CCCC2c2ccc(F)cc2)cc1 (stereo not drawn),-11.0,0.0
CC(C)C(=O)N1CCc2ccc(NC(=O)c3ccccc3C(F)(F)F)cc2C1,14.2,88.2*
